Measurements published in PubChem BioAssay (NCATS).
Records with an inconclusive call do not appear. Entries that show only a call come without a potency. The source made the active and inactive calls. Unless noted, calls follow the shape of the dose curve; as a rule, active = well fitted curve in the direction sought with a large enough effect; inconclusive = small, poorly fitted or top-dose-only effect, or another doubt; inactive = no such curve, though single readings can be large; an effect the other way counts as inactive or inconclusive.

Experiments:
[1] = molecular target: Cytochrome P450 3A4 (Homo sapiens) (UniProt P08684); assay: qHTS Assay for Activators of Cytochrome P450 3A4 (AID 885); also: nearly all actives have a fitted effect of over 65% in size
Method in brief: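 Using 20nM recombinant human CYP3A4 in potassium phosphate (200mM), substrate Luciferin-PPXE at 25uM, luminescent luciferin detection followed a 60-min RT NADPH reaction; data scaled to 57 uM ketoconazole.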

[2] = molecular target: DNA dC->dU-editing enzyme APOBEC-3G (Homo sapiens) (UniProt Q9HC16); assay: qHTS for inhibitors of Vif-A3G interactions: Validation (AID 588379)
Method in brief: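 Yellow fluorescence (Ex 488, Em 500-530) of Vif-coexpressing HeLa A3G-eYFP cells, scanned by Acumen cytometer, reports blocked A3G degradation. Cells plated at 700/well overnight at 37 deg C before compound addition, then a further overnight compound incubation at 37 deg C.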

[3] = Inducers of the Endoplasmic Reticulum Stress Response (ERSR) in human glioma: Validation (AID 504836)
Method in brief: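 Stably transfected U87-MG human glioma cells carrying a GRP78-based luminescent sensor were seeded at 1000 cells/well, pin-dosed with compounds and incubated 16 h. Luciferase reagent was then added, and end-point luminescence was read after 10 min at room temperature.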

[4] = molecular target: Alpha-galactosidase (Coffea arabica) (UniProt Q42656); assay: Counterscreen for Glucocerebrosidase Inhibitors: qHTS Assay for Coffee Bean alpha-Galactosidase at pH 4.5 (AID 957); also: series mostly up to about 77 µM
Method in brief: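 Quantitative HTS of compounds (0.7 nM to 77 uM) against coffee bean alpha-galactosidase at pH 4.5, measuring 4-methylumbelliferone fluorescence released from 80 uM substrate.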

[5] = molecular target: Alpha-galactosidase (Coffea arabica) (UniProt Q42656); assay: Counterscreen for Glucocerebrosidase Inhibitors: qHTS Assay for Coffee Bean alpha-Galactosidase at pH 5.9 (AID 998)
Method in brief: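 In 50 mM citric acid pH 5.9 with 0.005% Tween-20, coffee bean enzyme hydrolyses 80 uM 4-MU alpha-D-galactopyranoside over 20 min at RT. Activity is normalized to controls; AC50 comes from Hill-modelled concentration-response data.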

[6] = molecular target: Cytochrome P450 3A4 (Homo sapiens) (UniProt P08684); assay: qHTS Assay for Inhibitors and Substrates of Cytochrome P450 3A4 (AID 884); also: nearly all actives have a fitted effect of over 50% in size; also: potency is read from the fitted curve at half-maximal effect
Method in brief: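 Luminescent readout of luciferin produced by CYP3A4 (20 nM) dealkylation of Luciferin-PPXE, 25 uM (its KM). NADPH-driven reaction ran 60 min at RT after 10 min compound preincubation; data scaled to 57 uM ketoconazole as 100% inhibition.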

[7] = Confirmation and Secondary Assay for Modulators of Hemoglobin Beta Chain Splicing at IVS2 654 locus (AID 910);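 also: per-well total GFP intensity by laser scanning cytometry after 2-day treatment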
Method in brief: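 HeLa cells stably carrying EGFP interrupted by mutant beta-globin IVS2-654 intron (CMV-driven) were treated with compound for 2 days at 37C; corrected splicing was scored as total peak GFP intensity per well (488 nm excitation, 500-520 nm emission).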

[8] = Confirmation and Secondary Assay for Modulators of Hemoglobin Beta Chain Splicing at IVS2 705 locus (AID 930);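 also: HeLa cells stably expressing the EGFP-705 splicing reporter; GFP fluorescence per well restored by corrected splicing of the IVS2-705 intron in EGFP; series mostly up to about 46 µM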
Method in brief: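 HeLa IVS2-705 EGFP reporter cells, 500/well, compound 2 d at 37C; correct splicing yields fluorescent EGFP. Control: 500 nM antisense PNA. Read-out: total peak GFP intensity.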

[9] = molecular target: Peroxisome proliferator-activated receptor delta (Homo sapiens) (UniProt Q03181); assay: qHTS assay for small molecule agonists of peroxisome proliferator-activated receptor delta signaling (AID 588534; calls by dose curve)
Method in brief: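 EC50 and efficacy values derive from Hill fits of a concentration series in a beta-lactamase reporter cell assay. Exposure is 18 hrs at 37 C, with CCF4 fluorescence as the readout.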

[10] = qHTS assay for small molecule antagonists of peroxisome proliferator-activated receptor delta signaling (AID 588535; active = well fitted inhibition curve with a large enough effect in the signal ratio, with a control signal flat, not every such curve was filed as active; the % refers to the signal ratio;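 as to max response: cells co-treated with a PPAR-delta agonist as stimulator during compound exposure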); settings: HEK293T PPARd-UAS-bla, beta-lactamase FRET ratio, 18 h; 460 nm channel
Method in brief: (§1)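 Compounds tested in titration on PPAR-delta-UAS-bla HEK293T cells grown in charcoal/dextran-stripped serum (2%); beta-lactamase activity read via CCF4 emission at 460 and 530 nm.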

[11] = molecular target: Peroxisome proliferator-activated receptor delta (Homo sapiens) (UniProt Q03181); assay: as above
Method in brief: as §1

[12] = molecular target: Vitamin D3 receptor (Homo sapiens) (UniProt P11473); assay: qHTS assay for small molecule antagonists of vitamin D receptor signaling (AID 588541; calls by dose curve;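 also: receptor activated by calcitriol during compound treatment; series mostly up to about 77 µM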)
Method in brief: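 VDR-UAS-bla HEK293T cells (2000/well, 2% charcoal-stripped FBS) were treated with titrated compounds plus 1-alpha,25-dihydroxyvitamin D3 (50 nM or 3 nM final) for 16 h at 37 C. CCF4 beta-lactamase fluorescence was read; Hill fits gave IC50.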

[13] = molecular target: Vitamin D3 receptor (Homo sapiens) (UniProt P11473); assay: qHTS assay for small molecule agonists of vitamin D receptor signaling (AID 588543; calls by dose curve)
Method in brief: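 Agonist-mode beta-lactamase reporter: HEK293T VDR-UAS-bla cells in charcoal-stripped 2% FBS, compound series 16 h 37 C, CCF4 2 h RT. EC50 from Hill fit, scaled against DMSO and 50 nM calcitriol control.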

Chain of Alpha-galactosidase (Coffea arabica) (Q42656 whole entry, looked up): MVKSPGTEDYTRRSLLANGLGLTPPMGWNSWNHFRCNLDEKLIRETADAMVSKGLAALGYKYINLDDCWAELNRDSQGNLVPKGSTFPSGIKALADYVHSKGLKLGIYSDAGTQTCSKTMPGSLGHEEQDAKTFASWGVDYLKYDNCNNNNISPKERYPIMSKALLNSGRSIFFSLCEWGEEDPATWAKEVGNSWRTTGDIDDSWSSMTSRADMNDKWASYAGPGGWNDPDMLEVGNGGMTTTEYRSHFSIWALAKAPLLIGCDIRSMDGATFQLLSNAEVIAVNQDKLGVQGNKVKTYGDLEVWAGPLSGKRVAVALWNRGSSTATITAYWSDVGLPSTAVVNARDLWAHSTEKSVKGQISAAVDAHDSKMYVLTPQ
Chain of Cytochrome P450 3A4 (Homo sapiens) (P08684 whole entry, looked up): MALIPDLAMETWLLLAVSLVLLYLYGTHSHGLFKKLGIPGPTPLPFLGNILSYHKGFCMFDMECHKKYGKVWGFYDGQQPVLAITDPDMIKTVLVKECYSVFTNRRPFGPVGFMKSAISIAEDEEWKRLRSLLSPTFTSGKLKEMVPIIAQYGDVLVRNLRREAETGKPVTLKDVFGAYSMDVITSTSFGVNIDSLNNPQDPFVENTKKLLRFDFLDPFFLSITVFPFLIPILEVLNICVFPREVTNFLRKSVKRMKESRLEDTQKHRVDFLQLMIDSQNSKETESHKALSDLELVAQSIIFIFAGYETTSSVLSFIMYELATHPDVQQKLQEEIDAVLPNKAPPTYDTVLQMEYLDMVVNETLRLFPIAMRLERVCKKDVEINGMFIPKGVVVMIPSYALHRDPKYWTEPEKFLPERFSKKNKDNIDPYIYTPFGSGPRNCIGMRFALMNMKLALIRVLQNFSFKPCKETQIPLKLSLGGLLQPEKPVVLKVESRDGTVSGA
Chain of Peroxisome proliferator-activated receptor delta (Homo sapiens) (Q03181 whole entry, looked up): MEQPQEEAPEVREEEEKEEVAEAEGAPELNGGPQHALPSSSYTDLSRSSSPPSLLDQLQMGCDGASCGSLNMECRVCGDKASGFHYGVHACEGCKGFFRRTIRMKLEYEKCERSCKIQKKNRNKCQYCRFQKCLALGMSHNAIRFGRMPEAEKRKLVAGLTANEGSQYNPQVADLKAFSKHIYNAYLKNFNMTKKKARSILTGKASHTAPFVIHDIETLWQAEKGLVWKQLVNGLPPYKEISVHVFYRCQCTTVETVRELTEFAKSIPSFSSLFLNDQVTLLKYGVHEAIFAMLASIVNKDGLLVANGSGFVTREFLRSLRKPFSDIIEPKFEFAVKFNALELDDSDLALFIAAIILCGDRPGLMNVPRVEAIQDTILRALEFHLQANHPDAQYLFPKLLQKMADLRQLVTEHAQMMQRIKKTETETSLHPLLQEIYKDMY
Chain of Vitamin D3 receptor (Homo sapiens) (P11473 whole entry, looked up): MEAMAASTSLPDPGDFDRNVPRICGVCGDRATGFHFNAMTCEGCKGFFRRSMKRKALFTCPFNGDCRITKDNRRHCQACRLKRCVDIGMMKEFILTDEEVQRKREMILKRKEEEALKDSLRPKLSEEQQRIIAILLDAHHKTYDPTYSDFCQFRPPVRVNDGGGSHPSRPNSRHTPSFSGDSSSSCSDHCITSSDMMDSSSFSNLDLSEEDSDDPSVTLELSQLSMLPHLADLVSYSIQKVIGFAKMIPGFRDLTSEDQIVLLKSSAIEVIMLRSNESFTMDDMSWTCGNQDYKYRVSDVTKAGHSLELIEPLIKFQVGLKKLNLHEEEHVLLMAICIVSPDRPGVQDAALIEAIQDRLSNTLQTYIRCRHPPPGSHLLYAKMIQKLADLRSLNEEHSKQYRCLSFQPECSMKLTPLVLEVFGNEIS
Chain of DNA dC->dU-editing enzyme APOBEC-3G (Homo sapiens) (Q9HC16 whole entry, looked up): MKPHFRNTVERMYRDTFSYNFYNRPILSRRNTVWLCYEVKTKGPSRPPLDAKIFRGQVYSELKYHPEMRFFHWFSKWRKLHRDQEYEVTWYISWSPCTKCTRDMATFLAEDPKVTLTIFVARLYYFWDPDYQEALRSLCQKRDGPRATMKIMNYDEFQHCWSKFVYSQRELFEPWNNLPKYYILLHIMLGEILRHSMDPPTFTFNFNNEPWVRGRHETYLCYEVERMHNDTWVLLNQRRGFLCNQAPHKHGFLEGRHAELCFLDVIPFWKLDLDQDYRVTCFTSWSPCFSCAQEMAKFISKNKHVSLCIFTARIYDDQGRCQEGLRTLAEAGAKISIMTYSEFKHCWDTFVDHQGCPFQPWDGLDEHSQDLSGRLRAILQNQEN

SMILES: COc1cc2c(cc1OC)-c1c(OC)c(OC)c(C=O)c3c1[C@H](C2)N(C)CC3
- Potency [1]: inactive
- outcome [2]: inactive

SMILES: C=CCc1cccc(C=NNC(=O)CN2CCN(Cc3ccccc3)CC2)c1O
- outcome [3]: inactive

SMILES: CC[C@@H](C)[C@H]1O[C@]2(CC[C@H]1C)C[C@@H]1C[C@@H](CC=C(C)[C@@H](O[C@H]3C[C@H](OC)[C@@H](O[C@H]4C[C@H](OC)[C@@H](O)[C@H](C)O4)[C@H](C)O3)[C@@H](C)C=CC=C3CO[C@@H]4[C@H](O)C(C)=C[C@@H](C(=O)O1)[C@]34O)O2
- outcome [3]: inactive

SMILES: COc1ccccc1N1CCN(CCCCNS(=O)(=O)c2cccc3c(N(C)C)cccc23)CC1
- outcome [4]: inactive
- outcome [5]: inactive
- outcome [3]: inactive

SMILES: CCN(c1nc(N)c(C(=O)N=C(N)N)nc1Cl)C(C)C
- outcome [4]: inactive
- outcome [5]: inactive
- outcome [3]: inactive

SMILES: Cc1cc(NC2CCCCC2)nc(-n2nc(C)cc2C)n1
- outcome [3]: inactive

SMILES: C/C=C1/C[C@@H](C)[C@](O)(CO)C(=O)OCC2=CCN3CC[C@@H](OC1=O)C23 (stereo not given in full)
- Potency [6]: inactive
- outcome [2]: inactive

SMILES: O=[N+]([O-])c1ccc2c(c1)S(=O)(=O)C=C2
- outcome [3]: inactive

SMILES: NC(N)=NC(=O)c1nc(Cl)c(N2CCCCCC2)nc1N
- outcome [4]: inactive
- outcome [5]: inactive
- outcome [3]: inactive

SMILES: O=C(NC(=O)c1c(F)cccc1F)Nc1ccc(Cl)cc1
- Potency [6]: inactive
- Potency [7]: inactive
- outcome [8]: inactive
- outcome [9]: inactive
- max response [10]: -32.8%
- Potency [11]: inactive
- Potency [12]: inactive
- outcome [13]: inactive

SMILES: CCCCCCCC/C=C\CCCCCCCC(=O)NCCc1ccc(O)c(O)c1
- outcome [4]: inactive
- outcome [5]: inactive
- outcome [3]: inactive

SMILES: c1cnc2c(c1)ccc1cccnc12
- outcome [4]: inactive
- outcome [5]: inactive
- outcome [3]: inactive
- outcome [9]: inactive

SMILES: O=C1c2ccccc2C(=O)c2c(NCCc3ccc(O)cc3)ccc(NCCc3ccc(O)cc3)c21
- outcome [3]: inactive

SMILES: C[C@H]1O[C@H](O[C@H]2[C@H](O)[C@@H](O)[C@@H](O)[C@H](O)[C@@H]2O)[C@@H](N)C[C@@H]1NC(=N)C(=O)O
- Potency [6]: inactive
- Potency [7]: inactive
- outcome [8]: inactive

SMILES: NC1C[C@H]1c1ccccc1 (stereo not given in full)
- Potency [6]: inactive
- Potency [7]: inactive
- outcome [8]: inactive

SMILES: Cc1cccc2c3c(ccc12)C1=C(C(=O)C3=O)C(C)CO1 (stereo not given)
- Potency [1]: inactive

SMILES: COc1ccc(C2Oc3c(I)c(OC)cc(OC)c3CC2O)cc1OC (stereo not given)
- Potency [6]: 3.16 µM (active)
- Potency [1]: inactive
- Potency [7]: inactive
- outcome [8]: inactive

SMILES: CC(=O)OC1CCC2(C)C3=C(CCC2C1(C)C)[C@@]1(C)CCC(C(C)CCC=C(C)C)[C@@]1(C)CC3 (stereo not given in full)
- Potency [6]: inactive
